The values below come from PubChem BioAssay (EPA / NIEHS).

Read-out in assay [1]: Interferon-gamma inducible Protein 10 (IP10), CXCL10 (gene 3627)
As to the kind of experiment: BSK_hDFCGF_IP10: BioMAP Diversity Plus: hDFCGF Assay for Interferon-gamma inducible Protein 10 (IP10) Biomarker Activity (AID 2283053). To be noted: primary human foreskin fibroblasts; actives raise or lower the signal. A digest of the protocol:
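Primary human foreskin fibroblasts exposed to chemicals for 24 h. IP-10 measured by ELISA; changes fitted bidirectionally against DMSO baseline.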

Read-out in assay [2]: Urokinase-type plasminogen activator receptor (uPAR), PLAUR (gene 5329)
Kind of assay: BSK_CASM3C_uPAR: BioMAP Diversity Plus: CASM3C Assay for Urokinase-type plasminogen activator receptor (uPAR) Biomarker Activity (AID 2283054).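 Further: cell-surface uPAR protein level quantified by ELISA.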 To be noted: primary human coronary artery smooth muscle cells; actives raise or lower the signal.

Read-out in assay [3]: Vascular cell adhesion molecule 1 (VCAM1), VCAM1 (gene 7412)
As to the kind of experiment: BSK_CASM3C_VCAM1: BioMAP Diversity Plus: CASM3C Assay for Vascular cell adhesion molecule 1 (VCAM1) Biomarker Activity (AID 2283055).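 Further: VCAM-1 protein level quantified by ELISA on the cells.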 To be noted: primary human coronary artery smooth muscle cells; actives raise or lower the signal.

Read-out in assay [4]: Collagen III, COL3A1 (gene 1281)
Kind of assay: BSK_hDFCGF_CollagenIII: BioMAP Diversity Plus: hDFCGF Assay for Collagen III Biomarker Activity (AID 2283056). As to conditions: primary human foreskin fibroblasts; actives raise or lower the signal. In a few lines:
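Cells: human foreskin fibroblasts, primary. Dosing followed by 24 h incubation, then ELISA for collagen III. Both increases and decreases scored relative to DMSO.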

Read-out in assay [5]: Epidermal growth factor receptor (EGFR), EGFR (gene 1956)
Kind of assay: BSK_hDFCGF_EGFR: BioMAP Diversity Plus: hDFCGF Assay for Epidermal growth factor receptor (EGFR) Biomarker Activity (AID 2283057). As to conditions: primary human foreskin fibroblasts; actives raise or lower the signal. A digest of the protocol: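 Primary human foreskin fibroblasts (hDFCGF system), sampled 24 h after dosing; EGFR quantified by ELISA. Bidirectional fit relative to DMSO baseline; SRB total-protein staining in parallel cultures for cytotoxicity.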

Read-out in assay [6]: Interleukin-8 (IL8), CXCL8 (gene 3576)
Kind of assay: BSK_hDFCGF_IL8: BioMAP Diversity Plus: hDFCGF Assay for Interleukin-8 (IL8) Biomarker Activity (AID 2283058). As to conditions: primary human foreskin fibroblasts; actives raise or lower the signal. A digest of the protocol:
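IL-8 levels from compound-treated primary human fibroblasts were read by ELISA at 24 h, with DMSO serving as baseline for bidirectional fitting.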

A short description of assay [7]: BSK_hDFCGF_Proliferation: Cell Proliferation Assessment in the BioMAP Diversity Plus: hDFCGF Assay (AID 2283059).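 Further: curves fitted for both rise and fall of signal versus DMSO baseline.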 To be noted: primary human foreskin fibroblasts. In a few lines:
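Primary human foreskin fibroblasts, sub-confluent; […]; 10% TCA fix, 0.1% SRB stain, A560 total protein. Gain/loss fitted bidirectionally vs DMSO control.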

Read-out in assay [8]: Macrophage colony-stimulating factor (MCSF), CSF1 (gene 1435)
As to the kind of experiment: BSK_hDFCGF_MCSF: BioMAP Diversity Plus: hDFCGF Assay for Macrophage colony-stimulating factor (MCSF) Biomarker Activity (AID 2283060). As to conditions: primary human foreskin fibroblasts; actives raise or lower the signal. A digest of the protocol: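 M-CSF levels, determined by ELISA, are taken at 24 h after dosing human skin fibroblasts. Responses in either direction are fitted with DMSO serving as the baseline.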

Read-out in assay [9]: TIMP metallopeptidase inhibitor 1 (TIMP1), TIMP1 (gene 7076)
As to the kind of experiment: BSK_hDFCGF_TIMP1: BioMAP Diversity Plus: hDFCGF Assay for TIMP metallopeptidase inhibitor 1 (TIMP1) Biomarker Activity (AID 2283062). To be noted: primary human foreskin fibroblasts; actives raise or lower the signal. A digest of the protocol: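 Fibroblasts from human foreskin are treated with test chemical and harvested at 24 h. TIMP-1 is quantified by ELISA, and gain or loss of signal is scored against DMSO.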

Read-out in assay [10]: Monokine induced gamma interferon (MIG), CXCL9 (gene 4283)
Kind of assay: BSK_hDFCGF_MIG: BioMAP Diversity Plus: hDFCGF Assay for Monokine induced gamma interferon (MIG) Biomarker Activity (AID 2283063). To be noted: primary human foreskin fibroblasts; actives raise or lower the signal. In a few lines:
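MIG signal, determined by ELISA, reflects 24 h chemical exposure of human skin primary fibroblasts. DMSO serves as negative control and baseline.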

Read-out in assay [11]: Matrix Metallopeptidase 1 (MMP1), MMP1 (gene 4312)
Kind of assay: BSK_hDFCGF_MMP1: BioMAP Diversity Plus: hDFCGF Assay for Matrix Metallopeptidase 1 (MMP1) Biomarker Activity (AID 2283064). To be noted: primary human foreskin fibroblasts; actives raise or lower the signal. A digest of the protocol: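 Primary human foreskin fibroblasts in the hDFCGF system were dosed with test chemical, and MMP1 was measured by ELISA 24 h later. Values come from bidirectional curve fitting against the DMSO baseline.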

Read-out in assay [12]: Vascular cell adhesion molecule 1 (VCAM1), VCAM1 (gene 7412)
Kind of assay: BSK_hDFCGF_VCAM1: BioMAP Diversity Plus: hDFCGF Assay for Vascular cell adhesion molecule 1 (VCAM1) Biomarker Activity (AID 2283065). As to conditions: primary human foreskin fibroblasts; actives raise or lower the signal. In a few lines: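 Cells are dosed, cultured for 24 h, then VCAM-1 is quantified by ELISA; signal increases and decreases are both fitted relative to DMSO.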

Read-out in assay [13]: Plasminogen activator inhibitor-1 (PAI1), SERPINE1 (gene 5054)
Kind of assay: BSK_hDFCGF_PAI1: BioMAP Diversity Plus: hDFCGF Assay for Plasminogen activator inhibitor-1 (PAI1) Biomarker Activity (AID 2283066). To be noted: primary human foreskin fibroblasts; actives raise or lower the signal. In a few lines:
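Human foreskin fibroblast primary cells, 24 h chemical exposure; PAI-1 measured by ELISA. Bidirectional fitting relative to DMSO; parallel cultures stained with SRB for total protein to flag overt cytotoxicity.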

Read-out in assay [14]: Intercellular Adhesion Molecule 1 (ICAM1), ICAM1 (gene 3383)
Kind of assay: BSK_KF3CT_ICAM1: BioMAP Diversity Plus: KF3CT Assay for Intercellular Adhesion Molecule 1 (ICAM1) Biomarker Activity (AID 2283067). To be noted: primary human keratinocytes with fibroblasts; actives raise or lower the signal. In a few lines: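 Dose the keratinocyte/fibroblast co-culture, wait 24 h, measure ICAM-1 by ELISA, then fit increases or decreases against DMSO. Cytotoxicity is checked in parallel cultures by SRB total-protein staining.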

Read-out in assay [15]: Interferon-gamma inducible Protein 10 (IP10), CXCL10 (gene 3627)
Kind of assay: BSK_KF3CT_IP10: BioMAP Diversity Plus: KF3CT Assay for Interferon-gamma inducible Protein 10 (IP10) Biomarker Activity (AID 2283068). As to conditions: primary human keratinocytes with fibroblasts; actives raise or lower the signal. In a few lines:
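In a primary skin co-culture of keratinocytes and fibroblasts, IP-10 is quantified by ELISA at 24 h after dosing. SRB staining of parallel wells monitors overt toxicity. Curves are fitted both directions against DMSO.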

A short description of assay [16]: BSK_KF3CT_SRB: Viability Assessment in the BioMAP Diversity Plus: KF3CT Assay (AID 2283069).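 Further: total protein by sulforhodamine B staining as a cytotoxicity measure.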 As to conditions: primary human keratinocytes with fibroblasts. In a few lines: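 Human primary keratinocyte plus foreskin fibroblast co-culture exposed to chemicals for 24 h. Total protein measured by 0.1% sulforhodamine B staining after 10% TCA fixation, read at 560 nm; bidirectional fitting versus DMSO baseline.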

Read-out in assay [17]: Interleukin-1 alpha (IL1a), IL1A (gene 3552)
Kind of assay: BSK_KF3CT_IL1a: BioMAP Diversity Plus: KF3CT Assay for Interleukin-1 alpha (IL1a) Biomarker Activity (AID 2283070). To be noted: primary human keratinocytes with fibroblasts; actives raise or lower the signal. A digest of the protocol:
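Human keratinocyte plus foreskin fibroblast primary co-culture, sampled 24 h after chemical dosing. IL-1a measured by ELISA; responses fitted bidirectionally against DMSO baseline (negative control), so gain or loss of signal both count.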

Read-out in assay [18]: TIMP metallopeptidase inhibitor 2 (TIMP2), TIMP2 (gene 7077)
As to the kind of experiment: BSK_KF3CT_TIMP2: BioMAP Diversity Plus: KF3CT Assay for TIMP metallopeptidase inhibitor 2 (TIMP2) Biomarker Activity (AID 2283071). As to conditions: primary human keratinocytes with fibroblasts; actives raise or lower the signal. A digest of the protocol: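 Co-culture of human primary keratinocytes and foreskin fibroblasts, measured 24 h after chemical dosing. TIMP-2 quantified by ELISA and fitted in both directions relative to DMSO. Cytotoxicity checked in parallel cultures by SRB total-protein staining.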

Read-out in assay [19]: Transforming growth factor beta 1 (TGFb1), TGFB1 (gene 7040)
As to the kind of experiment: BSK_KF3CT_TGFb1: BioMAP Diversity Plus: KF3CT Assay for Transforming growth factor beta 1 (TGFb1) Biomarker Activity (AID 2283072). To be noted: primary human keratinocytes with fibroblasts; actives raise or lower the signal. In a few lines: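 Human keratinocyte/foreskin fibroblast co-culture; TGF-b1 measured by ELISA 24 h after dosing, fitted bidirectionally versus DMSO. Cytotoxicity checked in parallel cultures by total protein (SRB staining, 560 nm).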

Assay [20] is described as follows: BSK_hDFCGF_SRB: Viability Assessment in the BioMAP Diversity Plus: hDFCGF Assay (AID 2283061).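 Further: cells exposed to compound for 24 h before the read.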 As to conditions: primary human foreskin fibroblasts. A digest of the protocol: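 Cells were dosed with test chemical, cultured 24 h, fixed with 10% TCA, then stained with 0.1% SRB and read at 560 nm. The fibroblasts were human foreskin primary cells, and DMSO served as baseline.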

One may read the AC50 as the concentration giving half of the maximal activity seen.

Active and inactive are the calls of the source. How the source made its calls: active means hit-call score of the fitted dose curve at least 0.9, where 1 is the maximum; inactive means score below 0.9.

With `Clc1cccc(Cl)c1`, the result in assay [1], in assay [2], in assay [3], in [4], in assay [5] and in assay [6] was inactive. Moreover, the result in [7], in assay [8], in assay [9], in [10], in assay [11] and in assay [12] was inactive. Moreover, the result in assay [13], in assay [14], in assay [15], in [16], in [17] and in [18] was inactive. Besides, the outcome in assay [19] was inactive.

Turning to `CN(C)C(=S)S`, the AC50 in assay [1] is 18 µM (active); in assay [4], 3.97 µM (active); in assay [6] it was 30.9 µM (active); in assay [7], 14.6 µM (active); in assay [8] it was 14.2 µM (active); in [20] it was 27.1 µM (active). The AC50 is 13 µM (active) in assay [9], 21.6 µM (active) in [10], 36.9 µM (active) in assay [11] and 33.6 µM (active) in [13]. For the same compound, the result in [2], in assay [3], in [5], in [14], in [15] and in [16] was inactive. Also, the outcome in assay [17], in [18] and in assay [19] was inactive.

In the case of `c1ccc2sc(SNC3CCCCC3)nc2c1`, the outcome in [1], in [2], in [3], in [4], in assay [5] and in assay [6] was inactive. In addition, the result in assay [7], in assay [8], in [20], in [9], in assay [10] and in assay [11] was inactive. In addition, the result in assay [13], in assay [14], in [15], in [16], in [17] and in assay [18] was inactive. The result in [19] was inactive.

Take `O=C(O)C1(c2ccc3c(c2)OC[C@H](Cc2ccc(-c4ccccc4)cc2)[C@H]3O)CCCC1`: the AC50 in assay [1] is 7.31 µM (active); in [2], 28 µM (active); in assay [3] it was 20 µM (active); in assay [4], 4.51 µM (active); in assay [5] it was 5.5 µM (active); in [6], 14.7 µM (active). For the same compound, the AC50 is 6.62 µM (active) in assay [7]; 8.18 µM (active) in assay [8]; 7.76 µM (active) in assay [20]; 11.7 µM (active) in assay [9]; 12.8 µM (active) in assay [10]; 7.46 µM (active) in [11]. Moreover, the AC50 was 5.07 µM (active) in assay [13]; 30.3 µM (active) in assay [14]; 9.87 µM (active) in assay [15]; 25.7 µM (active) in [16]; 31.3 µM (active) in [17]; 14 µM (active) in assay [18].

As for `OC(Cc1ccccc1Cl)(Cn1cncn1)C1(Cl)CC1` (configuration not stated), the result in [1], in assay [2], in [3], in [4], in [5] and in assay [6] was inactive. Further, the outcome in [7], in [8], in assay [20], in assay [9], in assay [10] and in assay [11] was inactive. Further, the outcome in [12], in assay [13], in assay [15], in assay [16], in assay [17] and in assay [18] was inactive. Also, the result in assay [19] was inactive.

`Nc1c(Oc2ccccc2)cc(O)c2c1C(=O)c1ccccc1C2=O`: the AC50 in assay [1] is 17 µM (active); in [8], 10 µM (active); in assay [10], 15.6 µM (active); in assay [18], 0.549 µM (active). The outcome in assay [2], in [3], in assay [4], in assay [5], in assay [6] and in [7] was inactive. The outcome in assay [20], in [9], in assay [11], in assay [13], in assay [15] and in assay [16] was inactive. For the same compound, the result in assay [17] and in assay [19] was inactive.
